# In the supplement of paper PMC8975748:
# Counter-ions that a name gives are not always drawn.
# Tested on: Saccharomyces cerevisiae BY4741 SeMeCo community
# Assay: z-score of subpopulation abundance vs DMSO median, subpopulation auxotrophic for HL; higher = larger share of this subpopulation than in DMSO controls
# Details: 10 µM; 24 h; SM minimal medium; subpopulation (auxotrophy): HL
# Description: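 Fluorescent four-plasmid SeMeCo (self-establishing metabolically cooperating S. cerevisiae BY4741 community; plasmids pH-mRuby2, pL-mWasabi, pU-eCFP, pM-TagRFP657) was grown 24 h in minimal SM medium with each Selleck FDA-approved drug at 10 µM in 384-well plates. Cells were fixed and imaged by high-content confocal microscopy. For each auxotrophic subpopulation (and the prototroph), a z-score gives the deviation from the DMSO vehicle-control population median.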
row,SMILES,z-score of subpopulation abundance
1,Nc1nnc(-c2cccc(Cl)c2Cl)c(N)n1 [Lamotrigine],1.44
2,CCCCCCCCCC(=O)N[C@@H](Cc1c[nH]c2ccccc12)C(=O)N[C@H](CC(N)=O)C(=O)N[C@@H](CC(=O)O)C(=O)N[C@@H]1C(=O)NCC(=O)N[C@@H](CCCN)C(=O)N[C@@H](CC(=O)O)C(=O)N[C@H](C)C(=O)N[C@@H](CC(=O)O)C(=O)NCC(=O)N[C@H](CO)C(=O)N[C@@H]([C@H](C)CC(=O)O)C(=O)N[C@@H](CC(=O)c2ccccc2N)C(=O)O[C@@H]1C [Daptomycin],2.68
3,COc1cc(NS(=O)(=O)c2ccc(N)cc2)ncn1 [Sulfamonomethoxine],-0.82
4,OC(Cn1cncn1)(Cn1cncn1)c1ccc(F)cc1F [Fluconazole],-1.18
5,O=C(Cn1cnnn1)N[C@@H]1C(=O)N2C(C(=O)O)=C(CSc3nncs3)CS[C@H]12 [Ceftezole sodium],0
6,CC[C@H](C)C(=O)O[C@H]1CCC=C2C=C[C@H](C)[C@H](CC[C@@H]3C[C@@H](O)CC(=O)O3)[C@H]21 [Mevastatin],0.72
7,CC1=C(C(=O)O)N2C(=O)[C@@H](NC(=O)[C@H](N)C3=CCC=CC3)[C@H]2SC1 [Cefradine],0.06
8,CC[C@H]1OC(=O)C[C@@H](O)[C@H](C)[C@@H](O[C@@H]2O[C@H](C)[C@@H](O[C@H]3C[C@@](C)(O)[C@@H](O)[C@H](C)O3)[C@H](N(C)C)[C@H]2O)[C@@H](CC=O)C[C@@H](C)C(=O)/C=C/C(C)=C/[C@@H]1CO[C@@H]1O[C@H](C)[C@@H](O)[C@@H](OC)[C@H]1OC [Tylosin],2.73
9,Cc1ncc([N+](=O)[O-])n1C [Dimetridazole],-0.32
10,C#C[C@]1(O)CC[C@H]2[C@@H]3CCC4=Cc5oncc5C[C@]4(C)[C@H]3CC[C@@]21C [Danazol],-0.13
11,CC(C)COCC(CN(Cc1ccccc1)c1ccccc1)N1CCCC1 (stereo not given) [Bepridil hydrochloride],1.07
12,Nc1ccc(S(=O)(=O)Nc2ccccn2)cc1 [Sulfapyridine],-0.68
13,C=C[C@H]1CN2CC[C@H]1C[C@@H]2[C@@H](O)c1ccnc2ccc(OC)cc12 [Quinidine sulfate],1.36
14,Fc1ccc(C(c2ccc(F)cc2)N2CCN(C/C=C/c3ccccc3)CC2)cc1 [Flunarizine 2HCl],0.64
15,CCn1cc(C(=O)O)c(=O)c2cc(F)c(N3CCN(C)CC3)cc21 [Pefloxacin Mesylate],0
16,CN1CCC[C@@H]1Cc1c[nH]c2ccc(CCS(=O)(=O)c3ccccc3)cc12 [Eletriptan HBr],-0.15
17,CCCCCCCCCCCC(=O)O [Lauric Acid],-1.05
18,CCCNCC(O)COc1ccccc1C(=O)CCc1ccccc1 (stereo not given) [Propafenone HCl],-0.37
19,Nc1ccc(S(=O)(=O)Nc2ncccn2)cc1 [Sodium sulfadiazine],0.08
20,CCCCCc1ccc(C)cc1O [Amylmetacresol],-0.02

row,SMILES,z-score of subpopulation abundance
1,Cc1ccccc1OCC(O)CO (stereo not given) [Mephenesin],-0.53
2,c1cnc(N2CCN(Cc3ccc4c(c3)OCO4)CC2)nc1 [Piribedil],0.51
3,Cc1cc(CC(C)CC(C)(C)C)n(O)c(=O)c1 (stereo not given) [Piroctone Olamine],14.6
4,CC(=O)NO [Acetohydroxamic acid],0.57
5,Nc1c(CC(=O)O)cccc1C(=O)c1ccccc1 [Amfenac Sodium Monohydrate],-0.27
6,CCn1cc(C(=O)O)c(=O)c2cnc(N3CCNCC3)nc21 [Pipemidic acid],0.01
7,CCc1cccc2c3c([nH]c12)C(CC)(CC(=O)O)OCC3 (stereo not given) [Etodolac],-0.44
8,CC1=C(C(=O)O)N2C(=O)[C@@H](NC(=O)[C@H](N)c3ccccc3)[C@H]2SC1 [Cephalexin],0.67
9,CC(=O)[C@@]1(O)CC[C@H]2[C@@H]3C[C@H](C)C4=CC(=O)CC[C@]4(C)[C@H]3CC[C@@]21C [Medroxyprogesterone],0.3
10,CCCCOc1ccc(CC(=O)NO)cc1 [Bufexamac],-0.85
11,CN(C)CCc1c[nH]c2ccc(C[C@H]3COC(=O)N3)cc12 [Zolmitriptan],0.28
12,C[C@]12CC[C@@H]3c4ccc(OC(=O)c5ccccc5)cc4CC[C@H]3[C@@H]1CC[C@@H]2O [Estradiol Benzoate],-0.31
13,Fc1ccc([C@@H]2CCNC[C@H]2COc2ccc3c(c2)OCO3)cc1 [Paroxetine HCl],0.14
14,N[C@@H]1CCCCN(c2c(F)cc3c(=O)c(C(=O)O)cn(C4CC4)c3c2Cl)C1 [Besifloxacin HCl],-0.33
15,C#C[C@]1(O)CC[C@H]2[C@@H]3CCc4cc(OC5CCCC5)ccc4[C@H]3CC[C@@]21C [Quinestrol],0.28
16,O=c1n(CCCN2CCN(c3cccc(Cl)c3)CC2)nc2ccccn12 [Trazodone HCl],-0.82
17,CCOC(=O)C1=C(C)NC(C)=C(C(=O)OC)C1c1cccc(Cl)c1Cl (stereo not given) [Felodipine],4.71
18,CN(C)CCN1C(=O)c2cccc3cc(N)cc(c23)C1=O [Amonafide],-0.12
19,CC(C)c1c(C(=O)Nc2ccccc2)c(-c2ccccc2)c(-c2ccc(F)cc2)n1CC[C@@H](O)C[C@@H](O)CC(=O)O [Atorvastatin],5.39
20,CCCN[C@H]1CCc2nc(N)sc2C1 [Pramipexole dihydrochloride],0.19
